# Among all 66,000 compounds or so, about 960 (1.5%) showed an effect of 50% or more. For the sample, strong results were picked, then their nearest neighbours and some compounds at random.
# System: Trypanosoma brucei
# Assay: Trypanosoma brucei 72 hour study
# Format: functional, organism-based
# Design: scale not given: in the data most compounds retested in dose-response had high values
smiles,measurement,setting,value
Cn1cc(C(O)CNC(=O)c2ccc(F)cc2Cl)cn1 (configuration not stated),Percent Effect,"30 µM, 30.03 µM",3.538%
CCN1Cc2nc(OC)c(CNC(=O)CCC3CCCC3)cc2C1=O,Percent Effect,"30 µM, 30.03 µM",-13.67%
O=C(C1CC=CC1)N1C[C@@H](OCc2cccnc2)[C@H]2OCCC[C@H]21.O=C(O)C(F)(F)F,Percent Effect,"30 µM, 30.03 µM",39.05%
CCc1nccn1-c1cncc(C2CCCN2)n1.Cl (configuration not stated),Percent Effect,"30.3 µM, […]",-8.115%
N#Cc1cccc(CN2Cc3nccn3CC(CN3CCCC3)C2)c1.O=C(O)C(F)(F)F.O=C(O)C(F)(F)F (configuration not stated),Percent Effect,"30 µM, 30.03 µM",-41.66%
Cc1cc(N2CCC(Cc3ccccc3)CC2)nc(-c2ccncc2)n1,Percent Effect,"30.3 µM, […]",99.65%
Cc1cc(N2CCC(CC(N)=O)CC2)nc(-c2ccncc2)n1,Percent Effect,"30.3 µM, […]",0.7336%
CC(=O)NCC1CCN(c2cc(C)nc(-c3ccncc3)n2)CC1,Percent Effect,10 µM,-42.73%
Cc1ccc(C(=O)N2CCC3(CC2)CC(N2CCCC2)C3)cc1.O=C(O)C(F)(F)F,Percent Effect,"30.3 µM, […]",-4.803%
Cc1ccc(N2CCC3(CN(Cc4cccs4)CCC3(F)F)C2)nn1.O=C(O)C(F)(F)F (configuration not stated),Percent Effect,"30.3 µM, […]",-34.83%
Cc1ccc(CN2CCn3c(C(=O)N(C)C)cnc3C2)cc1.O=C(O)C(F)(F)F,Percent Effect,"30.3 µM, […]",-165%
Cl.Cn1cc([C@@H]2CN(S(=O)(=O)c3cccnc3)C[C@H]2N)c2ccncc21,Percent Effect,"30.3 µM, […]",-9.979%
Cl.Cn1cc([C@@H]2CN(S(C)(=O)=O)C[C@H]2N)c2ccncc21,Percent Effect,"30.3 µM, […]",-16.68%
Cl.Cn1cc([C@@H]2CN(S(=O)(=O)c3ccccc3F)C[C@H]2N)c2ccncc21,Percent Effect,"30.3 µM, […]",53.59%
CN(C)C(=O)COC[C@@H]1CC[C@H]2[C@H](CCN2c2ncccn2)O1.O=C(O)C(F)(F)F,Percent Effect,"30 µM, 30.03 µM",-8.509%
COCCN1CCC2(CCCN(Cc3ccoc3)C2)C1=O.O=C(O)C(F)(F)F (configuration not stated),Percent Effect,"30.3 µM, […]",-22.78%
O=C(O)C(F)(F)F.O=C1CC2(CNCCN(C(=O)Nc3ccccc3)C2)CN1 (configuration not stated),Percent Effect,"30.3 µM, […]",-24.96%
COc1ccc(C2Nc3cc(Cl)ccc3C3=NCCN32)cc1OC (configuration not stated),Percent Effect,"30 µM, 30.03 µM",25.02%
COc1cccc(-c2noc(-c3ccc(NCC4CC4)nc3)n2)c1OC,Percent Effect,"30 µM, 30.03 µM",64.24%
CN1CCO[C@@H]2CN(C(=O)Cc3cccs3)CC[C@@H]2C1.O=C(O)C(F)(F)F,Percent Effect,"30.3 µM, […]",-41.5%
CC(C)CC(=O)N1CC(=O)c2sc(NC3CCCCC3)nc2C1,Percent Effect,"30.3 µM, […]",-18.82%
CCOc1ccc(CC(=O)N2CCN(c3nccn3CC)CC2)cc1.Cl,Percent Effect,"30.3 µM, […]",9.034%
Cc1ccc(C)c(CN(CC(N)=O)C(C)C)c1,Percent Effect,"30 µM, 30.03 µM",-11.18%
CCCN(Cc1cccnc1)C1CC(C)(C)NC(C)(C)C1.O=C(O)CC(O)(CC(=O)O)C(=O)O,Percent Effect,"30.3 µM, […]",3.437%
NC1(C(=O)NCC2CCCN(Cc3cccc4nonc34)C2)CCC1 (configuration not stated),Percent Effect,"30 µM, 30.03 µM",54.97%
CC(=O)N1CCC(c2c(CN(C)C)cnc3cc(C)nn23)CC1,Percent Effect,"30.3 µM, […]",-17.17%
COC1CCN(C(=O)Cc2csc(-c3ccccc3)n2)CC1,Percent Effect,"30.3 µM, […]",99.67%
O=C(O)C(F)(F)F.O=C(O)C(F)(F)F.O=C(c1ccsc1)N1C[C@@H]2OCCN(CCN3CCCC3)[C@@H]2C1,Percent Effect,"30.3 µM, […]",-142.2%
Fc1cccc(CN2CCC3(CCCN3c3ncccn3)CC2)c1.O=C(O)C(F)(F)F,Percent Effect,"30.3 µM, […]",-16.3%
N#Cc1cn(C2CC2)c(=O)n(Cc2ncc(-c3cccs3)o2)c1=O,Percent Effect,"30.3 µM, […]",55.83%
COCC(=O)N1CCN(Cc2cc(-c3ccncc3)nn2C)CC1,Percent Effect,"30.3 µM, […]",-0.9188%
COCC(=O)NCc1cnc(C)nc1-c1cn(C)c2ccc(OC)cc12,Percent Effect,"30.3 µM, […]",-5.457%
Cl.c1cc(CNc2cnc(C3CCCN3)cn2)ccn1 (configuration not stated),Percent Effect,"30.3 µM, […]",-6.296%
CC(NC(=O)c1ccc(=O)n(C)c1)c1ccccc1-n1cccn1 (configuration not stated),Percent Effect,"30 µM, 30.03 µM",-14.43%
COc1ccc(CN2CC(=O)N(c3ccc(C)cc3)CC2C)cc1O (configuration not stated),Percent Effect,"30 µM, 30.03 µM",-20.88%
Cc1ccc2c(n1)N(Cc1cccnc1)CCN(C1CCOCC1)C2.O=C(O)C(F)(F)F.O=C(O)C(F)(F)F.O=C(O)C(F)(F)F,Percent Effect,"30 µM, 30.03 µM",-18.41%
Cc1nc(-c2cc(C(=O)NCCN3CCOCC3)c3ccccn23)cs1.O=C(O)C(F)(F)F,Percent Effect,"30 µM, 30.03 µM",-1.462%
COc1cc(CNC(=O)NCc2c(C)cc(C)[nH]c2=O)ccc1C,Percent Effect,"30 µM, 30.03 µM",17.33%
NC(=O)NCC1CCCCN1C(=O)c1cc(F)cc(F)c1 (configuration not stated),Percent Effect,"30.3 µM, […]",-17.02%
CS(=O)(=O)N1CCC2(CC1)CN(CC1CCOC1)c1ccccc12.O=C(O)C(F)(F)F (configuration not stated),Percent Effect,"30.3 µM, […]",18.78%
COc1cccc(CN2CCCCCC2c2cccc(C)c2)c1O (configuration not stated),Percent Effect,"30 µM, 30.03 µM",-7.245%
COCCN1CCC(CNC(=O)c2cc(C)cc(C)c2)C1 (configuration not stated),Percent Effect,"30 µM, 30.03 µM",28.41%
CC(=O)Nc1cc(CCC2CCN(C(=O)c3ccccn3)CC2)ccn1,Percent Effect,"30.3 µM, […]",-19.84%
Cn1cc(C(=O)N2C[C@H]3C[C@H](Oc4ccccc4)C[C@H]3C2)cn1,Percent Effect,"30.3 µM, […]",8.793%
Cc1nc(C2(O)CCCNCC2)sc1CCOc1ccccc1F.Cl (configuration not stated),Percent Effect,"30.3 µM, […]",74.4%
Cc1ncc2c(n1)CN(Cc1cccc3c1OCCO3)CC2,Percent Effect,"30 µM, 30.03 µM",-9.069%
CCCc1cc(C(=O)N2C[C@H](O)[C@@H](N3CCCC3)C2)ccn1,Percent Effect,"30.3 µM, […]",-5.682%
CN(C)C1COC2(CCN(Cc3nccs3)CC2)C1.O=C(O)C(F)(F)F.O=C(O)C(F)(F)F (configuration not stated),Percent Effect,"30.3 µM, […]",-5.42%
Cc1c(C)n(-c2ccccn2)c2nc3c(c(N)c12)CCCCC3,Percent Effect,"30 µM, 30.03 µM",-26.49%
CCc1nc2ccccc2c(=O)n1CC1(O)CCN(C(=O)C2CC2)CC1.Cl,Percent Effect,"30.3 µM, […]",5.264%
CNc1ncc2c(n1)CN(C1CCCC1)C2=O,Percent Effect,"30.3 µM, […]",-26.22%
CCNC(=O)c1cnc(Cc2ccc(F)cc2)s1,Percent Effect,"30 µM, 30.03 µM",3.769%
Fc1ccccc1CC1CCN(Cc2cscn2)CC1,Percent Effect,"30 µM, 30.03 µM",-2.509%
CC(=O)c1ccc(NC(=O)c2ccc3c(c2)C2(CCCCC2)CN3)cc1.O=C(O)C(F)(F)F,Percent Effect,"30.3 µM, […]",-13.93%
c1ccc(N2CCC(c3ccncc3)CC2)cc1,Percent Effect,"30.3 µM, […]",0.5256%
CC1(C)CC(N(Cc2cccnc2)Cc2cccc(F)c2)CC(C)(C)N1.O=C(O)CC(O)(CC(=O)O)C(=O)O,Percent Effect,"30.3 µM, […]",92.81%
COc1ccc(F)c(-c2ncccc2C(=O)N2C[C@H]3CC[C@@H]2C3)c1,Percent Effect,"30 µM, 30.03 µM",-6.323%
CC(C)NC(=O)c1cc2c(c3ccccc3n2C)n1C(=O)N(C)C,Percent Effect,"30 µM, 30.03 µM",61.67%
O=C(O)C(F)(F)F.O=C(c1ccc[nH]1)N1CCn2cc(Cn3cccn3)nc2C1,Percent Effect,"30.3 µM, […]",63.53%
CC(=O)N1CCC(CCc2ccnc(Nc3ccccn3)c2)CC1,Percent Effect,"30.3 µM, […]",18.19%
Cc1ccc(CN2CCc3onc(C(=O)N4CCCC4)c3C2)o1.O=C(O)C(F)(F)F,Percent Effect,"30.3 µM, […]",0.525%
CCCC1c2cccn2CCN1C(=O)Cn1cnc2sc(C)cc2c1=O (configuration not stated),Percent Effect,"30.3 µM, […]",-9.094%
Cc1ccccc1SC1CCN(C(=O)[C@H]2[C@@H]3CNC[C@@H]32)CC1,Percent Effect,"30.3 µM, […]",52.77%
Fc1cccc(N2CCCC3(CN(Cc4ccco4)CCO3)C2)c1.O=C(O)C(F)(F)F.O=C(O)C(F)(F)F (configuration not stated),Percent Effect,"30.3 µM, […]",99.09%
Cc1n[nH]cc1CNC1(c2ccc(Br)cc2)CC1,Percent Effect,"30.3 µM, […]",-166.2%
CS(=O)(=O)NCC1CCCN(C(=O)c2ccc(F)c(F)c2)C1 (configuration not stated),Percent Effect,"30.3 µM, […]",-25.29%
CN(Cc1ccccn1)C1COC2(CCN(Cc3nccs3)CC2)C1 (configuration not stated),Percent Effect,"30 µM, 30.03 µM",58.22%
Cc1ccc(CN2CCCC3(CCN(S(C)(=O)=O)C3)C2)o1.O=C(O)C(F)(F)F (configuration not stated),Percent Effect,"30 µM, 30.03 µM",16.24%
Cc1ccc2c(c1)nc1n2[C@@H](CNC(=O)c2cncnc2)COC1,Percent Effect,"30.3 µM, […]",-3.868%
Cc1ccc(CN2CCc3nnc(CN4CCCC4=O)n3CC2)o1.O=C(O)C(F)(F)F,Percent Effect,"30.3 µM, […]",11.51%
Cc1[nH]nc(CCC(=O)N2CCc3ncnc(NCCO)c3CC2)c1C,Percent Effect,"30 µM, 30.03 µM",-37%
CN(C)C(=O)COC[C@H]1CC[C@@H]2[C@@H](CCN2Cc2ccco2)O1.O=C(O)C(F)(F)F,Percent Effect,"30 µM, 30.03 µM",-23.12%
CSCc1cc(F)ccc1CNC(=O)N1CCC(CO)CC1,Percent Effect,"30 µM, 30.03 µM",-59.11%
O=C(Nc1cccnc1)NC1CCN(c2ccccc2OC(F)F)C1 (configuration not stated),Percent Effect,"30 µM, 30.03 µM",-24.57%
Cc1c(C)n(-c2ccccn2)c2nc3c(c(N)c12)CCCC3,Percent Effect,"30 µM, 30.03 µM",65.81%
Cc1nn(CC(=O)N2CCN(Cc3cn(C)nc3C)CC2)cc1Br,Percent Effect,"30 µM, 30.03 µM",-22.12%
O=C(O)C(F)(F)F.O=C(c1cnoc1)N1CCC[C@]2(C[C@@H](Oc3ccccn3)CO2)C1,Percent Effect,"30 µM, 30.03 µM",-14.73%
CC(=O)NC1CCN(c2cc(C3CCNCC3)ccn2)CC1.Cl.Cl,Percent Effect,"30.3 µM, […]",-5.403%
Cc1nn(C)c(C)c1CC(=O)N1CCCN(c2cccnn2)CC1,Percent Effect,"30.3 µM, […]",-5.706%
Cc1cc(C2NC(=O)CN2Cc2ccc(Br)cc2)cc(C)c1O (configuration not stated),Percent Effect,"30 µM, 30.03 µM",94.42%
COc1ccnc(NC(=O)c2ccsc2)c1,Percent Effect,"30 µM, 30.03 µM",14.39%
Cc1cc(=O)[nH]c(-n2nc(C3CC3)cc2N)n1,Percent Effect,"30 µM, 30.03 µM",-21.61%
Cc1cc(C)c2cc(CNCC3CCCO3)c3nn(C)c(=O)n3c2c1 (configuration not stated),Percent Effect,"30.3 µM, […]",73.49%
CN(C)C(=O)CN1CCC(c2c(C(N)=O)sc3ncccc23)C1 (configuration not stated),Percent Effect,"30.3 µM, […]",-20.96%
O=C(O)C(F)(F)F.O=C(c1cscn1)N1CCc2c(COCC3CC3)cncc2C1,Percent Effect,"30.3 µM, […]",-26.29%
CN(c1ncc(C(=O)Nc2ccccc2)c(N)n1)C1CCCCC1,Percent Effect,"30.3 µM, […]",1.024%
CCC1(O)CCCN(c2ncnc3c2c(C)nn3C)C1 (configuration not stated),Percent Effect,"30 µM, 30.03 µM",27.55%
Cc1ccc(CNCc2c[nH]nc2C(C)(C)C)c(OC2CCOC2)c1 (configuration not stated),Percent Effect,"30 µM, 30.03 µM",-38.61%
COc1cccc(CNC(=O)CCC2=Nc3ccccc3S(=O)(=O)N2)c1,Percent Effect,"30.3 µM, […]",9.218%
Cl.O=C(c1cc2c(s1)CCCC2)N1CCc2nc(C3CCCN3)ncc2C1 (configuration not stated),Percent Effect,"30.3 µM, […]",6.632%
CN(C)c1ncc(C(=O)N2C[C@H]3C[C@H](Oc4ccccc4)C[C@H]3C2)cn1,Percent Effect,"30.3 µM, […]",8.214%
FC1(F)CCN(Cc2cccnc2)CC12CCN(c1cnccn1)C2.O=C(O)C(F)(F)F.O=C(O)C(F)(F)F.O=C(O)C(F)(F)F (configuration not stated),Percent Effect,"30.3 µM, […]",-8.346%

# — ChEMBL document CHEMBL3988442, “University of Dundee, Small-Polar-MMV Screening Library” (2021)
